Inconclusive results are not listed. Calls of active or inactive are those of the source. Calls follow the shape of the dose curve; as a rule, active = well fitted cell-killing curve with a large enough effect; inconclusive = small, poorly fitted or top-dose-only effect, or effect the other way; inactive = flat fitted curve, though single readings scatter. Where a SMILES comes first, the peptide text is derived from it. The star is where a group is joined. Hexanoyl = CCCCCC(=O)*
Assays:
Test in all cases: Primary qHTS to identify gynecologic anti-cancer compounds using libraries of approved drugs and bioactive compounds (AID 1345084); also: nearly all actives have a fitted effect of over 55% in size
[1] = test system: C33A; settings: Gynecologic cancer cell panel viability, ATPlite luminescence, 48 h; series mostly up to 57.5 µM
Summary of the method: (§1)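 Luminescence from the ATPlite ATP-monitoring reagent indicates viable cell number; lower signal means cytotoxicity. Cells received compound 16 h after seeding and were exposed for 48 h across five concentrations.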

[2] = test system: CAOV3; settings: Gynecologic cancer cell panel viability, ATPlite luminescence, 48 h; series mostly up to 57.5 µM
Summary of the method: as §1

[3] = test system: CASKI; settings: Gynecologic cancer cell panel viability, ATPlite luminescence, 48 h; series mostly up to 57.5 µM
Summary of the method: as §1

[4] = test system: Es-2; settings: Gynecologic cancer cell panel viability, ATPlite luminescence, 48 h; series mostly up to 57.5 µM
Summary of the method: as §1

[5] = test system: HeLa; settings: Gynecologic cancer cell panel viability, ATPlite luminescence, 48 h; series mostly up to 57.5 µM
Summary of the method: as §1

[6] = test system: Hek293T; settings: Gynecologic cancer cell panel viability, ATPlite luminescence, 48 h, control line for the selectivity index; series mostly up to 57.5 µM
Summary of the method: as §1

[7] = test system: JEG-3; settings: Gynecologic cancer cell panel viability, ATPlite luminescence, 48 h; series mostly up to 57.5 µM
Summary of the method: as §1

[8] = test system: OV90; settings: Gynecologic cancer cell panel viability, ATPlite luminescence, 48 h; series mostly up to 57.5 µM
Summary of the method: as §1

[9] = test system: PA-1; settings: Gynecologic cancer cell panel viability, ATPlite luminescence, 48 h; series mostly up to 57.5 µM
Summary of the method: as §1

[10] = test system: Tov-21-G; settings: Gynecologic cancer cell panel viability, ATPlite luminescence, 48 h; series mostly up to 57.5 µM
Summary of the method: as §1

[11] = test system: Tov112D; settings: Gynecologic cancer cell panel viability, ATPlite luminescence, 48 h; series mostly up to 57.5 µM
Summary of the method: as §1
% is scaled to controls: 0 for no effect and ±100 for the full control effect.

C[C@@]1(O)[C@H](O)[C@@H](CO)O[C@H]1n1cnc2c(=O)[nH]c(N)nc21
inactive: Potency [1] | Potency [2] | outcome [3] | Potency [4] | Potency [5] | Potency [6] | Potency [7] | Potency [8] | Potency [9] | Potency [10] | Potency [11]

COc1cc(C2Oc3c(OC)cc(CCCO)cc3C2CO)ccc1O (stereo unspecified)
inactive: Potency [1] | Potency [2] | outcome [3] | Potency [4] | Potency [5] | Potency [6] | Potency [7] | Potency [8] | Potency [9] | Potency [10] | Potency [11]

CC(C)[C@](O)(c1ccc2cc(OC(F)F)c(OC(F)F)cc2c1)c1cn[nH]n1
inactive: Potency [1] | Potency [2] | outcome [3] | Potency [4] | Potency [5] | Potency [6] | Potency [7] | Potency [8] | Potency [9] | Potency [10] | Potency [11]

CC1(C)CCCC2(C)c3c4c(c(=O)oc(=O)c3=CCC12)=CCC1C(C)(C)CCCC41C (stereo unspecified)
inactive: Potency [1] | Potency [2] | outcome [3] | Potency [4] | Potency [5] | Potency [6] | Potency [7] | Potency [8] | Potency [9] | Potency [10] | Potency [11]

C[C@@H](CC[C@@H]1[C@@]2(C)CCCC(C)(C)C2CC[C@@]1(C)O)CC(=O)O (stereo partly specified)
inactive: Potency [1] | Potency [2] | outcome [3] | Potency [4] | Potency [5] | Potency [6] | Potency [7] | Potency [8] | Potency [9] | Potency [10] | Potency [11]

O=C(COCC(=O)N1CCN(C(c2ccccc2)c2ccccc2)CC1)Nc1ccc(Cl)cc1C(=O)O
inactive: Potency [1] | Potency [2] | outcome [3] | Potency [4] | Potency [5] | Potency [6] | Potency [7] | Potency [8] | Potency [9] | Potency [10] | Potency [11]

CCCCCC(=O)N1CCC[C@H]1C(=O)N[C@@H](Cc1ccc(O)cc1)C(=O)OC (Hexanoyl-Pro-Tyr-OMe)
inactive: Potency [1] | Potency [2] | outcome [3] | Potency [4] | Potency [5] | Potency [6] | Potency [7] | Potency [8] | Potency [9] | Potency [10] | Potency [11]

CCCC(C(=O)O)c1c(C)nc2ccc(Cl)cc2c1-c1ccccc1 (stereo unspecified)
inactive: Potency [1] | Potency [2] | outcome [3] | Potency [4] | Potency [5] | Potency [6] | Potency [7] | Potency [8] | Potency [9] | Potency [10] | Potency [11]

COc1cc(O)c2c(c1Cl)CC(C)OC2=O (stereo unspecified)
inactive: Potency [1] | Potency [2] | outcome [3] | Potency [4] | Potency [5] | Potency [6] | Potency [7] | Potency [8] | Potency [9] | Potency [10] | Potency [11]

C/C=C/C=C/C=C/C(=O)O[C@@H]1C=C(CO)[C@](O)(CO)[C@@]2(C)CCCC(C)(C)[C@H]12
inactive: Potency [1] | Potency [2] | outcome [3] | Potency [4] | Potency [5] | Potency [6] | Potency [7] | Potency [8] | Potency [9] | Potency [10] | Potency [11]

COc1ccc(C(=O)NCc2cc(C(C)C)no2)cc1OC1CCN(C)CC1
inactive: Potency [1] | Potency [2] | outcome [3] | Potency [4] | Potency [5] | Potency [6] | Potency [7] | Potency [8] | Potency [9] | Potency [10] | Potency [11]

CC(=O)NC(Cc1c[nH]c2ccccc(=O)c12)C(=O)O (stereo unspecified)
inactive: Potency [1] | Potency [2] | outcome [3] | Potency [4] | Potency [5] | Potency [6] | Potency [7] | Potency [8] | Potency [9] | Potency [10] | Potency [11]

CC(=O)O[C@@H]1[C@H](O[C@@H]2O[C@H](CO)[C@@H](O)[C@H](O)[C@H]2O)[C@@H](O[C@@H]2O[C@@H](C)[C@H](O)[C@@H](O[C@@H]3O[C@H](CO)[C@@H](O)[C@H](O)[C@H]3O)[C@H]2O)[C@H](OC(=O)[C@]23CCC(C)(C)C[C@H]2C2=CCC4[C@@]5(C)C[C@H](O)[C@H](O[C@@H]6O[C@H](C(=O)O)[C@@H](O)[C@H](O)[C@H]6O)[C@@](C)(C(=O)O)C5CC[C@@]4(C)[C@]2(C)CC3)O[C@@H]1C (stereo partly specified)
inactive: activity change, negative = cytotoxicity [1] 2.77% [at 6.55 µM] | activity change, negative = cytotoxicity [2] -7.98% [at 6.55 µM] | activity change, negative = cytotoxicity [3] -0.483% [at 6.55 µM] | activity change, negative = cytotoxicity [4] -0.374% [at 6.55 µM] | activity change, negative = cytotoxicity [5] 0.873% [at 6.55 µM] | activity change, negative = cytotoxicity [6] 0.423% [at 6.55 µM] | activity change, negative = cytotoxicity [7] 0.0867% [at 6.55 µM] | activity change, negative = cytotoxicity [8] 12.5% [at 6.55 µM] | activity change, negative = cytotoxicity [9] 1.9% [at 6.55 µM] | activity change, negative = cytotoxicity [10] 0.569% [at 6.55 µM] | activity change, negative = cytotoxicity [11] 7.58% [at 6.55 µM]

COc1c2c(c(C)c3c1C(=O)OC3)OC1(C)CC(O)C34OC(OC)(CC(O)C3(C)C1C2)OC4(C)C (stereo unspecified)
inactive: Potency [1] | Potency [2] | outcome [3] | Potency [4] | Potency [5] | Potency [6] | Potency [7] | Potency [8] | Potency [9] | Potency [10] | Potency [11]

COC(=O)C1=CO[C@@H](O[C@@H]2O[C@H](CO)[C@@H](O)[C@H](O)[C@H]2O)[C@H]2[C@@H]1[C@H](O)[C@H](O)[C@]2(C)O
inactive: Potency [1] | Potency [2] | outcome [3] | Potency [4] | Potency [5] | Potency [6] | Potency [7] | Potency [8] | Potency [9] | Potency [10] | Potency [11]

H-DPPDPDRFYGMM-NH2
inactive: Potency [1] | Potency [2] | outcome [3] | Potency [4] | Potency [5] | Potency [6] | Potency [7] | Potency [8] | Potency [9] | Potency [10] | Potency [11]
